Data published in PubChem BioAssay (NCI).
The panel holds about 83,000 compounds, 20% with a hit somewhere; the sample as a whole holds those more often.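 Interpretation: 100, growth as untreated; towards 0, rising growth inhibition; 0, no net growth; 0 to -100, cell death. Compounds scoring below 10 were considered active.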 Activity calls are given as the source filed them.

What was measured:
Assay in all cases: NCI-60 one-dose screen, 48 h (100 = growth as untreated, 0 = no growth, -100 = all killed)
Conditions in all cases: 10 µM unless noted
RPMI-8226 leukemia = test system: RPMI-8226 leukemia
OVCAR-8 ovarian = test system: OVCAR-8 ovarian
OVCAR-5 ovarian = test system: OVCAR-5 ovarian
OVCAR-4 ovarian = test system: OVCAR-4 ovarian
SK-OV-3 ovarian = test system: SK-OV-3 ovarian
IGROV1 ovarian = test system: IGROV1 ovarian
OVCAR-3 ovarian = test system: OVCAR-3 ovarian
HS 578T breast = test system: HS 578T breast
NCI/ADR-RES ovarian = test system: NCI/ADR-RES ovarian
T-47D breast = test system: T-47D breast
BT-549 breast = test system: BT-549 breast
MDA-MB-435 melanoma = test system: MDA-MB-435 melanoma
SW-620 colon = test system: SW-620 colon
MCF7 breast = test system: MCF7 breast
HCT-116 colon = test system: HCT-116 colon
HCC-2998 colon = test system: HCC-2998 colon
KM12 colon = test system: KM12 colon

Measured: growth

Cc1sc2nc(CSc3nnc(-c4ccco4)o3)[nH]c(=O)c2c1C
inactive: RPMI-8226 leukemia 67.3% | OVCAR-8 ovarian 104% | OVCAR-5 ovarian 114% | OVCAR-4 ovarian 105% | SK-OV-3 ovarian 132% | IGROV1 ovarian 109% | OVCAR-3 ovarian 108% | HS 578T breast 115% | NCI/ADR-RES ovarian 112% | T-47D breast 95.4% | BT-549 breast 102% | MDA-MB-435 melanoma 105% | SW-620 colon 101% | MCF7 breast 104% | HCT-116 colon 115% | HCC-2998 colon 124% | KM12 colon 118%

COc1ccc2c(c1)C(C)Cc1c(N(C)C)ncnc1N2C (centres undefined)
inactive: RPMI-8226 leukemia 30.8% | OVCAR-8 ovarian 40.8% | OVCAR-5 ovarian 73.2% | OVCAR-4 ovarian 62.4% | SK-OV-3 ovarian 30% | IGROV1 ovarian 54.4% | OVCAR-3 ovarian 10.3% | HS 578T breast 13.3% | NCI/ADR-RES ovarian 36.2% | T-47D breast 34.7% | BT-549 breast 17.7% | SW-620 colon 21.4% | MCF7 breast 19.5% | HCT-116 colon 23.7% | HCC-2998 colon 74.6% | KM12 colon 23.6%
active: MDA-MB-435 melanoma -5.79%

Cc1ccc(-c2csc3nc(C)c(CCCl)c(=O)n23)cc1
inactive: RPMI-8226 leukemia 83.8% | OVCAR-8 ovarian 103% | OVCAR-5 ovarian 107% | OVCAR-4 ovarian 82.1% | SK-OV-3 ovarian 105% | IGROV1 ovarian 78.8% | OVCAR-3 ovarian 99.4% | HS 578T breast 83% | NCI/ADR-RES ovarian 105% | T-47D breast 76.7% | BT-549 breast 119% | MDA-MB-435 melanoma 97.3% | SW-620 colon 99.2% | MCF7 breast 78.3% | HCT-116 colon 89.4% | HCC-2998 colon 109% | KM12 colon 103%

Cc1cc(Cl)ccc1OC(C)C(=O)Nc1nnc(C2CC2)s1 (centres undefined)
inactive: RPMI-8226 leukemia 89.6% | OVCAR-8 ovarian 111% | OVCAR-5 ovarian 98.7% | OVCAR-4 ovarian 104% | SK-OV-3 ovarian 103% | OVCAR-3 ovarian 110% | NCI/ADR-RES ovarian 96.6% | T-47D breast 90.9% | BT-549 breast 116% | MDA-MB-435 melanoma 102% | SW-620 colon 103% | MCF7 breast 112% | HCT-116 colon 94.7% | KM12 colon 107%
active: IGROV1 ovarian -51.7% | HS 578T breast -24.6%

CC(C)C[C@H](NC(=O)[C@H](Cc1ccccc1)n1ccc(N2CCCCC2)cc1=O)B(O)O
inactive: OVCAR-8 ovarian 31.8% | OVCAR-5 ovarian 39.3% | OVCAR-4 ovarian 39.3% | SK-OV-3 ovarian 53.9% | IGROV1 ovarian 46.2% | HS 578T breast 22% | NCI/ADR-RES ovarian 90.3% | BT-549 breast 31.3% | MCF7 breast 31.3%
active: RPMI-8226 leukemia -10.5% | OVCAR-3 ovarian -29.3% | T-47D breast -20.4% | MDA-MB-435 melanoma -66% | SW-620 colon 6.5% | HCT-116 colon 2.64% | HCC-2998 colon -36.9% | KM12 colon 1.6%

O=C(Cc1n[nH]c(=O)c2ccccc12)OCc1c(Cl)cccc1Cl
inactive: RPMI-8226 leukemia 63.7% | OVCAR-8 ovarian 102% | OVCAR-5 ovarian 95.7% | OVCAR-4 ovarian 105% | SK-OV-3 ovarian 113% | IGROV1 ovarian 29.4% | OVCAR-3 ovarian 84.5% | HS 578T breast 103% | NCI/ADR-RES ovarian 82.4% | T-47D breast 100% | BT-549 breast 138% | MDA-MB-435 melanoma 84.7% | SW-620 colon 86.9% | MCF7 breast 69.9% | HCT-116 colon 49.9% | HCC-2998 colon 70.8% | KM12 colon 66.1%

CN(C)c1nc(N)c(N=O)c(N)n1
inactive: RPMI-8226 leukemia 110% | OVCAR-8 ovarian 114% | OVCAR-5 ovarian 111% | OVCAR-4 ovarian 108% | SK-OV-3 ovarian 99.2% | IGROV1 ovarian 110% | OVCAR-3 ovarian 101% | HS 578T breast 106% | NCI/ADR-RES ovarian 122% | T-47D breast 104% | BT-549 breast 115% | MDA-MB-435 melanoma 110% | SW-620 colon 108% | MCF7 breast 102% | HCT-116 colon 105% | HCC-2998 colon 113% | KM12 colon 108%

c1ccc([P+](CCC[P+](c2ccccc2)(c2ccccc2)c2ccccc2)(c2ccccc2)c2ccccc2)cc1
inactive: OVCAR-8 ovarian 70.6% | OVCAR-5 ovarian 89.7% | OVCAR-4 ovarian 66.7% | SK-OV-3 ovarian 93.2% | IGROV1 ovarian 59.1% | OVCAR-3 ovarian 54.1% | HS 578T breast 94.8% | NCI/ADR-RES ovarian 104% | T-47D breast 45.2% | BT-549 breast 75.9% | MDA-MB-435 melanoma 38.6% | SW-620 colon 85.4% | MCF7 breast 59% | HCT-116 colon 67.5% | HCC-2998 colon 48.1% | KM12 colon 45.5%
active: RPMI-8226 leukemia 1.19%

Cc1cc2c(C(C)C)c(O)c(O)c(C=NCCCCC(=O)O)c2c(O)c1-c1c(C)cc2c(C(C)C)c(O)c(O)c(C=NCCCCC(=O)O)c2c1O
inactive: RPMI-8226 leukemia 28.8% | OVCAR-8 ovarian 46.1% | OVCAR-5 ovarian 70.9% | OVCAR-4 ovarian 44.2% | SK-OV-3 ovarian 63.9% | IGROV1 ovarian 41.7% | OVCAR-3 ovarian 45.4% | HS 578T breast 30.9% | NCI/ADR-RES ovarian 74.2% | T-47D breast 53.9% | BT-549 breast 41.6% | MDA-MB-435 melanoma 61% | SW-620 colon 37.1% | MCF7 breast 32.8% | HCT-116 colon 33% | HCC-2998 colon 40.2% | KM12 colon 25.6%

Cc1nc2scc(-c3ccccc3)n2c(=O)c1CCO
inactive: RPMI-8226 leukemia 102% | OVCAR-8 ovarian 109% | OVCAR-5 ovarian 109% | OVCAR-4 ovarian 93.8% | SK-OV-3 ovarian 105% | IGROV1 ovarian 98.1% | OVCAR-3 ovarian 100% | HS 578T breast 95% | NCI/ADR-RES ovarian 112% | T-47D breast 99.6% | BT-549 breast 116% | MDA-MB-435 melanoma 103% | SW-620 colon 101% | MCF7 breast 88.9% | HCT-116 colon 101% | HCC-2998 colon 112% | KM12 colon 103%

Cc1nc2sccn2c1-c1csc(Nc2ccccc2Cl)n1
inactive: RPMI-8226 leukemia 38.9% | OVCAR-8 ovarian 53% | OVCAR-5 ovarian 54.9% | OVCAR-4 ovarian 47.3% | SK-OV-3 ovarian 75.9% | IGROV1 ovarian 60.5% | OVCAR-3 ovarian 47.7% | HS 578T breast 76.7% | NCI/ADR-RES ovarian 21.6% | T-47D breast 41% | BT-549 breast 40.6% | SW-620 colon 33.1% | MCF7 breast 33.9% | HCT-116 colon 27.8% | HCC-2998 colon 63.8% | KM12 colon 29.6%
active: MDA-MB-435 melanoma 2.78%

COC(=O)CCCCCN=Cc1c(O)c(O)c(C(C)C)c2cc(C)c(-c3c(C)cc4c(C(C)C)c(O)c(O)c(C=NCCCCCC(=O)OC)c4c3O)c(O)c12
active: HCT-116 colon 9.82%
inactive: RPMI-8226 leukemia 16.6% | OVCAR-8 ovarian 11.4% | OVCAR-5 ovarian 11.3% | OVCAR-4 ovarian 15.5% | SK-OV-3 ovarian 24% | IGROV1 ovarian 25.6% | OVCAR-3 ovarian 15.9% | HS 578T breast 19.9% | NCI/ADR-RES ovarian 61.8% | T-47D breast 11.8% | BT-549 breast 35.1% | MDA-MB-435 melanoma 21.1% | SW-620 colon 20.2% | MCF7 breast 12.9% | HCC-2998 colon 30.2% | KM12 colon 19.7%

COc1ccc(/C=C2\CCCC3=C2NC(C)=NC3c2ccc(OC)c(OC)c2)cc1OC (centres undefined)
active: RPMI-8226 leukemia -25.8% | OVCAR-8 ovarian 3.09% | OVCAR-5 ovarian 4.73% | SK-OV-3 ovarian 6.97% | OVCAR-3 ovarian 2.97% | BT-549 breast -16.1% | MDA-MB-435 melanoma 1.49% | SW-620 colon -28.8% | HCT-116 colon -95.7% | HCC-2998 colon -47.8% | KM12 colon 6.19%
inactive: OVCAR-4 ovarian 21% | IGROV1 ovarian 24.4% | HS 578T breast 59% | NCI/ADR-RES ovarian 11.2% | T-47D breast 11.2% | MCF7 breast 26.3%

COc1ccc(/C(=N/O)c2cc(OC)c(OC)c(OC)c2)c(OC)c1N
inactive: RPMI-8226 leukemia 32% | OVCAR-8 ovarian 40.7% | OVCAR-5 ovarian 71.9% | OVCAR-4 ovarian 50% | SK-OV-3 ovarian 35.7% | IGROV1 ovarian 55% | NCI/ADR-RES ovarian 31% | T-47D breast 27.2% | BT-549 breast 36.2% | SW-620 colon 17.4% | MCF7 breast 21% | HCT-116 colon 20.6% | HCC-2998 colon 73.4% | KM12 colon 23.8%
active: OVCAR-3 ovarian 1.89% | HS 578T breast 8.77% | MDA-MB-435 melanoma -42.3%

CN1CCN(c2ccc3cc(-c4nc5ccccc5[nH]4)c(=O)oc3c2)CC1
inactive: RPMI-8226 leukemia 64.5% | OVCAR-8 ovarian 94.7% | OVCAR-5 ovarian 102% | OVCAR-4 ovarian 70.3% | SK-OV-3 ovarian 101% | IGROV1 ovarian 79.9% | OVCAR-3 ovarian 97.2% | HS 578T breast 96.1% | NCI/ADR-RES ovarian 86.9% | T-47D breast 76.9% | BT-549 breast 87.7% | MDA-MB-435 melanoma 99.5% | SW-620 colon 107% | MCF7 breast 73.6% | HCT-116 colon 81.9% | HCC-2998 colon 114% | KM12 colon 90%
